# Experimental data from paper PMC7862700, “An all-to-all approach to the identification of sequence-specific readers for epigenetic DNA modifications on cytosine”.
# Tests used:
# Test in all cases: DAPPL (digital affinity profiling via proximity ligation, sequencing); 10 mM Tris-HCl pH 7.5, 50 mM NaCl, 1 mM DTT, 4% glycerol, room temperature, 30 min; GST-TFs on glutathione beads, 16-mer random dsDNA library, 0.1% formaldehyde crosslink after washing; high values mean tight binding
# [1] = biological target: T1, FLI1 (Homo sapiens, UniProt Q01543 1-452); settings: protein: recombinant; tags: N-terminal GST; dsDNA, one strand shown
# T1 sequence: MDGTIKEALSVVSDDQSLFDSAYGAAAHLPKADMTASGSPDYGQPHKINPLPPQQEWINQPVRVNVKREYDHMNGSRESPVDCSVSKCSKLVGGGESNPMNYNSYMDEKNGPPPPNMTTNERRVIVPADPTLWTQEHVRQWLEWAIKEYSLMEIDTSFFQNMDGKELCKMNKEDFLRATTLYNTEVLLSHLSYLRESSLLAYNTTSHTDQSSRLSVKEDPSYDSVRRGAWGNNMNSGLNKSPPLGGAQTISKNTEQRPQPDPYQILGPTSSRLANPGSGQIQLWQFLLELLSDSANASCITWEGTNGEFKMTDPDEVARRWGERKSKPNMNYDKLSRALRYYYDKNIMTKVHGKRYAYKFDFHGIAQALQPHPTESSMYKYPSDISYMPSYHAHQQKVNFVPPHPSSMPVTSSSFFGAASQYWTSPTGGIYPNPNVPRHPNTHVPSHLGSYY
# Summary of the method: (§1)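 A tag-only sample was pooled with DNA-barcoded human transcription factors that had been expressed in yeast as GST fusions and captured on glutathione beads. The pools were incubated for 30 min at room temperature with 200 nmole of a random double-stranded 16-mer DNA library in Tris/NaCl/DTT/glycerol buffer, then washed, crosslinked with 0.1% formaldehyde, proximity-ligated (BsaI/T4 ligase, 1 h, 37 °C), PCR-amplified and sequenced on an Illumina NextSeq500. Binding signal is each hexamer's read frequency for a factor divided by its frequency for the tag-only sample.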
# [2] = biological target: T2, ELK1 (Homo sapiens, UniProt P19419 1-428); settings: protein: recombinant; tags: N-terminal GST; dsDNA, one strand shown
# T2 sequence: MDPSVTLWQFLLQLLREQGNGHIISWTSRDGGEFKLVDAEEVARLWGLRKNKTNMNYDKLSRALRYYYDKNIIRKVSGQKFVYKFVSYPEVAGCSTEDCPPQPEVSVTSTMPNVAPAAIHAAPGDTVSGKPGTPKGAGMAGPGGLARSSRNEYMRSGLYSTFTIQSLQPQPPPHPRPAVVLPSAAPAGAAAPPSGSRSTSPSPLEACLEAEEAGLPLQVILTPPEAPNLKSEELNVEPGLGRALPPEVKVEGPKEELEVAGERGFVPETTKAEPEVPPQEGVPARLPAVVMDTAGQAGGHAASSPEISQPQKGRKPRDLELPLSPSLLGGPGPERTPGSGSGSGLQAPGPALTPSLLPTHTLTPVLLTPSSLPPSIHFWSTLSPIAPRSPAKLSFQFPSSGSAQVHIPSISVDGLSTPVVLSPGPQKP
# Summary of the method: as §1
# [3] = biological target: T3, GABPA (Homo sapiens, UniProt Q06546 1-454); settings: protein: recombinant; tags: N-terminal GST; dsDNA, one strand shown
# T3 sequence: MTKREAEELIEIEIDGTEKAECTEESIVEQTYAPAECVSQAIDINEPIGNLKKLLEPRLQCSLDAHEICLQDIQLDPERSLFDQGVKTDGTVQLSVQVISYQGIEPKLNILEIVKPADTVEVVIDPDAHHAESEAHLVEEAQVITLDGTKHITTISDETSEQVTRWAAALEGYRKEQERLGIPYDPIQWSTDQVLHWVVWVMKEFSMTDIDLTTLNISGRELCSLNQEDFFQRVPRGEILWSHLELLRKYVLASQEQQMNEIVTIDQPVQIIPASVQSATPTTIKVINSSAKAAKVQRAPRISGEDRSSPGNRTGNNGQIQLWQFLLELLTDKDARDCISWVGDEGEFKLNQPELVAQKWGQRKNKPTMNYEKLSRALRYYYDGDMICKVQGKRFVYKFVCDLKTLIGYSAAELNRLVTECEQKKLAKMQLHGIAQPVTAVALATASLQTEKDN
# Summary of the method: as §1
# [4] = biological target: T4, ERG (Homo sapiens, UniProt P11308 1-479); settings: protein: recombinant; tags: N-terminal GST; dsDNA, one strand shown
# T4 sequence: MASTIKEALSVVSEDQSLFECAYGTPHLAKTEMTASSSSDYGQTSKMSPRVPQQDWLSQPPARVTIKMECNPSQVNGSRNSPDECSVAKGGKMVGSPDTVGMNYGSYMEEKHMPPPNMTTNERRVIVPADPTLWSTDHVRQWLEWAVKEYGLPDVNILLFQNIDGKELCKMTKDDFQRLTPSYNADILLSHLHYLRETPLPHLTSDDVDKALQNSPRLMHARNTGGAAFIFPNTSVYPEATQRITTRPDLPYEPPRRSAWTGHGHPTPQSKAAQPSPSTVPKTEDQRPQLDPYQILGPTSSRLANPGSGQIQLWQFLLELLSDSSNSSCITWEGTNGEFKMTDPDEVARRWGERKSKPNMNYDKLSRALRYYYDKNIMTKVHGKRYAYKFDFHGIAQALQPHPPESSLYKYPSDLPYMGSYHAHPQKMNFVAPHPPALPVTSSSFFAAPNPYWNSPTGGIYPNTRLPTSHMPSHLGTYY
# Summary of the method: as §1
# [5] = biological target: ELF1 (Homo sapiens, UniProt P32519 1-619); settings: protein: recombinant; tags: N-terminal GST; dsDNA, one strand shown
# Summary of the method: as §1
# [6] = biological target: T5, EHF (Homo sapiens, UniProt Q9NZC4 1-300); settings: protein: recombinant; tags: N-terminal GST; dsDNA, one strand shown
# T5 sequence: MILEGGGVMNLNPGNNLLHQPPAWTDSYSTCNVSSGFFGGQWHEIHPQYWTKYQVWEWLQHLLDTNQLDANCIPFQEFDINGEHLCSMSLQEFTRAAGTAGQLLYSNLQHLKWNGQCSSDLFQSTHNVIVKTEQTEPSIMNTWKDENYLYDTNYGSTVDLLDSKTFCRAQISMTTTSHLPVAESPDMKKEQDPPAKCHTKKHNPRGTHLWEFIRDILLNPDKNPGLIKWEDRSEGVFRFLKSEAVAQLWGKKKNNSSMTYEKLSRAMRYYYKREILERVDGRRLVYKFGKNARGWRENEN
# Summary of the method: as §1
# [7] = biological target: SPI1 (Homo sapiens, UniProt P17947 1-270); settings: protein: recombinant; tags: N-terminal GST; dsDNA, one strand shown
# Summary of the method: as §1
# [8] = biological target: SPIB (Homo sapiens, UniProt Q01892 1-262); settings: protein: recombinant; tags: N-terminal GST; dsDNA, one strand shown
# Summary of the method: as §1
# [9] = biological target: T6, ELK3 (Homo sapiens, UniProt P41970 1-407); settings: protein: recombinant; tags: N-terminal GST; dsDNA, one strand shown
# T6 sequence: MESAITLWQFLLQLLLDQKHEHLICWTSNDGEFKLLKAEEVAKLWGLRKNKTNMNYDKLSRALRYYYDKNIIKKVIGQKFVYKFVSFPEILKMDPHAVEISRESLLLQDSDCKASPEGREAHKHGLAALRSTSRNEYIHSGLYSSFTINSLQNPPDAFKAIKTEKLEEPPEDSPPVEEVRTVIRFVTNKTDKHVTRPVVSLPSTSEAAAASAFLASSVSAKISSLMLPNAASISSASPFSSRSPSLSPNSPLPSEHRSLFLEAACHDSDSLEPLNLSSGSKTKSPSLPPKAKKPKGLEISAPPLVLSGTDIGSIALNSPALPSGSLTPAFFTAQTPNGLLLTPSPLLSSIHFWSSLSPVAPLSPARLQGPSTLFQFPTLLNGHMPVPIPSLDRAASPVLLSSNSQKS
# Summary of the method: as §1
# [10] = biological target: T7, FEV (Homo sapiens, UniProt Q99581 1-238); settings: protein: recombinant; tags: N-terminal GST; dsDNA, one strand shown
# T7 sequence: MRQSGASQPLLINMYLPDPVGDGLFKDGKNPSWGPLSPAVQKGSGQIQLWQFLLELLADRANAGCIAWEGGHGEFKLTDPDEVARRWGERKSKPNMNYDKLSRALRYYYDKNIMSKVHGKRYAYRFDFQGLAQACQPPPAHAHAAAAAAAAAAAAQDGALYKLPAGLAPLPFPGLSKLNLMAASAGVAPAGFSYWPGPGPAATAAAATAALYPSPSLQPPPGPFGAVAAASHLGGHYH
# Summary of the method: as §1
# [11] = biological target: ETV5 (Homo sapiens, UniProt P41161 1-510); settings: protein: recombinant; tags: N-terminal GST; dsDNA, one strand shown
# Summary of the method: as §1
# [12] = biological target: HSF1 (Homo sapiens, UniProt Q00613 1-529); settings: protein: recombinant; tags: N-terminal GST; chain copies: 3; dsDNA, one strand shown
# Summary of the method: as §1
# [13] = biological target: T8, SPIC (Homo sapiens, UniProt Q8N5J4 1-248); settings: protein: recombinant; tags: N-terminal GST; dsDNA, one strand shown
# T8 sequence: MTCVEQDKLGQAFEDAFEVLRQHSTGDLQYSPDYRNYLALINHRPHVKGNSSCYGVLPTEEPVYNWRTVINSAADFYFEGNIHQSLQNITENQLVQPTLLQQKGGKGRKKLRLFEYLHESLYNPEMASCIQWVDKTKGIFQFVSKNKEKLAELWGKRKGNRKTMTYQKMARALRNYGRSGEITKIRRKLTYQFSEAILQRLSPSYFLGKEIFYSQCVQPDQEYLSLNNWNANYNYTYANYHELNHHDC
# Summary of the method: as §1
# [14] = biological target: ELF4 (Homo sapiens, UniProt Q99607 1-663); settings: protein: recombinant; tags: N-terminal GST; dsDNA, one strand shown
# Summary of the method: as §1
# [15] = biological target: T9, ELK4 (Homo sapiens, UniProt P28324-2 1-405); settings: protein: recombinant; tags: N-terminal GST; dsDNA, one strand shown
# T9 sequence: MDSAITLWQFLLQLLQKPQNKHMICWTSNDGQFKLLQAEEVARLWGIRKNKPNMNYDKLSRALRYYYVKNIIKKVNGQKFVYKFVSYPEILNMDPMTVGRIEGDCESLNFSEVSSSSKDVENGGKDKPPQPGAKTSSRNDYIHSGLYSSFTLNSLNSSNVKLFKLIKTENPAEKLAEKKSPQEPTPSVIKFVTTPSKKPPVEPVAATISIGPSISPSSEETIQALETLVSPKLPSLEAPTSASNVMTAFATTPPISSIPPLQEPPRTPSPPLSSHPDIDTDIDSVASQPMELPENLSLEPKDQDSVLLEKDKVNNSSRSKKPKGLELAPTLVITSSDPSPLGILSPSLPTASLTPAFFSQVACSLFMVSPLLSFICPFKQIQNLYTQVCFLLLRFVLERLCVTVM
# Summary of the method: as §1
# [16] = biological target: T10, ETV2 (Homo sapiens, UniProt O00321 1-342); settings: protein: recombinant; tags: N-terminal GST; dsDNA, one strand shown
# T10 sequence: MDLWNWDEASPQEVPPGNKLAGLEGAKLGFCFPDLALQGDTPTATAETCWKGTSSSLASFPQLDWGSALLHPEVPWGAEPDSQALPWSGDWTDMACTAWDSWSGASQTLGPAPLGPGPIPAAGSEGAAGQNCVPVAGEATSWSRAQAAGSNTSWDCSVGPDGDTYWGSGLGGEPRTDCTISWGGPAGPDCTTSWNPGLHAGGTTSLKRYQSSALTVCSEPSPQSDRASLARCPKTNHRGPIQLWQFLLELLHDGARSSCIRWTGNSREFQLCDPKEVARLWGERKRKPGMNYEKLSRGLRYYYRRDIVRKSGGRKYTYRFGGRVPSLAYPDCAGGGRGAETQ
# Summary of the method: as §1
# [17] = biological target: T11, ELF3 (Homo sapiens, UniProt P78545 1-371); settings: protein: recombinant; tags: N-terminal GST; dsDNA, one strand shown
# T11 sequence: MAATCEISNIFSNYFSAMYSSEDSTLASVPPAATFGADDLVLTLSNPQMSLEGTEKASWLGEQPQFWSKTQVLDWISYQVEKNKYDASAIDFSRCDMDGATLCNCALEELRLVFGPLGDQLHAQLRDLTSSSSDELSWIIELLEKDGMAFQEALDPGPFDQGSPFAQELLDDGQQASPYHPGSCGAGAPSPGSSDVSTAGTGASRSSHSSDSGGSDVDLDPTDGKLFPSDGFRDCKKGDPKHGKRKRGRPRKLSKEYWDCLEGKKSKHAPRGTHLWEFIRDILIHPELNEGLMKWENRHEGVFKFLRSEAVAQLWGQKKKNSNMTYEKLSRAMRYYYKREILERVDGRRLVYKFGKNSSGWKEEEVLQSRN
# Summary of the method: as §1
# [18] = biological target: CRX (Homo sapiens, UniProt O43186 1-299); settings: protein: recombinant; tags: N-terminal GST; dsDNA, one strand shown
# Summary of the method: as §1
# [19] = biological target: ETV1 (Homo sapiens, UniProt P50549 1-477); settings: protein: recombinant; tags: N-terminal GST; dsDNA, one strand shown
# Summary of the method: as §1
# Sequence of ETV5 (P41161 whole entry): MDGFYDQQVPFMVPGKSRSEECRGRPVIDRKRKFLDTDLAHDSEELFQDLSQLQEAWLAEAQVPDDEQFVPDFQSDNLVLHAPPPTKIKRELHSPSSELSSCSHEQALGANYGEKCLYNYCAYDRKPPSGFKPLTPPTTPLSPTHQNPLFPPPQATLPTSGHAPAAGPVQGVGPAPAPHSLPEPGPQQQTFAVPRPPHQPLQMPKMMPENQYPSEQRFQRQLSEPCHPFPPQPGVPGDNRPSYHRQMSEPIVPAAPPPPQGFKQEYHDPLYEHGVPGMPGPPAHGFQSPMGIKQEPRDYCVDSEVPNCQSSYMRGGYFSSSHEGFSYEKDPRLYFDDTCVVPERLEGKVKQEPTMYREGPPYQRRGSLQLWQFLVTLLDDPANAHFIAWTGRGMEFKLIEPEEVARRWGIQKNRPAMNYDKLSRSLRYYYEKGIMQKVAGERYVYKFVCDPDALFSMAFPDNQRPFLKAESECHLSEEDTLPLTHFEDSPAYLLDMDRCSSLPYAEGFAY
# Sequence of HSF1 (Q00613 whole entry): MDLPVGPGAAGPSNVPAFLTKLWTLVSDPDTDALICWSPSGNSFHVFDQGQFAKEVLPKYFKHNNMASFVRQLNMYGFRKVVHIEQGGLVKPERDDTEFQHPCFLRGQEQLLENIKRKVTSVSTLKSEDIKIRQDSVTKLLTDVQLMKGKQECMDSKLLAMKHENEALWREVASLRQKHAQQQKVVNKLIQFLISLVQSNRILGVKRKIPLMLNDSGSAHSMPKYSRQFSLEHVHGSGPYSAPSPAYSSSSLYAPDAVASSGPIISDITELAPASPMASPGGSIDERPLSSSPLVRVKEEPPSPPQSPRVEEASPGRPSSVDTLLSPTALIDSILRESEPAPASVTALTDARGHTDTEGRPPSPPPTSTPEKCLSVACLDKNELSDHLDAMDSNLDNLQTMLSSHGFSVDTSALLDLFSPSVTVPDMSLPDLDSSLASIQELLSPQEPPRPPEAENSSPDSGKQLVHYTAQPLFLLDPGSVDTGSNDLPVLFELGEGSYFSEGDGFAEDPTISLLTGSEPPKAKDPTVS
# Sequence of ELF4 (Q99607 whole entry): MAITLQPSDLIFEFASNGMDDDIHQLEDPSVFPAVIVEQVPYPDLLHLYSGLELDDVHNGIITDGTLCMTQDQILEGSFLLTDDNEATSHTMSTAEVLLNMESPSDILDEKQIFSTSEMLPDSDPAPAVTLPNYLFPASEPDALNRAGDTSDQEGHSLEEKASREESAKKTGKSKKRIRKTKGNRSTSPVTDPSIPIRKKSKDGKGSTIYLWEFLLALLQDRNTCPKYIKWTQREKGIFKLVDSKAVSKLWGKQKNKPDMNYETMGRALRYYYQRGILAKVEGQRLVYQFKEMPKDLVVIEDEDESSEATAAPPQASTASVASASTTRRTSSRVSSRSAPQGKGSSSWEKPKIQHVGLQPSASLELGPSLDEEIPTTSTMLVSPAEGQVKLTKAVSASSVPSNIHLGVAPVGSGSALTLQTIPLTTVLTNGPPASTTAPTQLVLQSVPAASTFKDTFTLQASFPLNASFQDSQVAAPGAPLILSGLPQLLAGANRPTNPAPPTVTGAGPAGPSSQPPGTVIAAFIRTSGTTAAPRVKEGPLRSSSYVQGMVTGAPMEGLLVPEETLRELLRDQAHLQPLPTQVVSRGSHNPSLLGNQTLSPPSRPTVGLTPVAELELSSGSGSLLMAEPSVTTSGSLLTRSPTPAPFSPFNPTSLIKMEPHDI
# Sequence of ETV1 (P50549 whole entry): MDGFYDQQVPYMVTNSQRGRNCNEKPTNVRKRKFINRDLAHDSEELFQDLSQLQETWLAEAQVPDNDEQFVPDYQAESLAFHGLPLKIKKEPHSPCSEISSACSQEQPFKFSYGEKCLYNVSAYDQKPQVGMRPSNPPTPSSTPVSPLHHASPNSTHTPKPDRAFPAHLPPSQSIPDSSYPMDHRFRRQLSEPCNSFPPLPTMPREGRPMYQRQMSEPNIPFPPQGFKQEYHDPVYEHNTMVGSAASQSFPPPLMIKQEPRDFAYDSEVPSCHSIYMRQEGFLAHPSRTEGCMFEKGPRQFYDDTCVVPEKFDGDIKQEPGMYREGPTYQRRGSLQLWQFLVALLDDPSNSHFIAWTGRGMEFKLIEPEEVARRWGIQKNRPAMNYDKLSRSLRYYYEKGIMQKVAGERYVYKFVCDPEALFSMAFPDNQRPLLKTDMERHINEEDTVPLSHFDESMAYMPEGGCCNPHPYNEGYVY
# Sequence of SPIB (Q01892 whole entry): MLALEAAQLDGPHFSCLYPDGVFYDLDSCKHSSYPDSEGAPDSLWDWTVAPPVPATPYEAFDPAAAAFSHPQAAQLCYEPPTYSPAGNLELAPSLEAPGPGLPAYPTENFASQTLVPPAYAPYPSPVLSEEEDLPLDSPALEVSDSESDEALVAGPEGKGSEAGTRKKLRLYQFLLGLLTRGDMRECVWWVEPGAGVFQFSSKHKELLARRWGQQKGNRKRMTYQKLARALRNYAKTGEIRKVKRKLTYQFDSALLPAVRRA
# Sequence of CRX (O43186 whole entry): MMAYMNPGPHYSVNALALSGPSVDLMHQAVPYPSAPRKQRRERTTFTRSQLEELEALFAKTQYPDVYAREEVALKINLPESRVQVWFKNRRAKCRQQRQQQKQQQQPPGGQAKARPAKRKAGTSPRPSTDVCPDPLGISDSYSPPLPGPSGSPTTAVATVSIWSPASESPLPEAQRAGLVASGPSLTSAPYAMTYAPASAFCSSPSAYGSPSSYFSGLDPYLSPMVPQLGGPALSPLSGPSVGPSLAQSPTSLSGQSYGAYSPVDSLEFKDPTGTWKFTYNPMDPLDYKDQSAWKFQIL
# Sequence of ELF1 (P32519 whole entry): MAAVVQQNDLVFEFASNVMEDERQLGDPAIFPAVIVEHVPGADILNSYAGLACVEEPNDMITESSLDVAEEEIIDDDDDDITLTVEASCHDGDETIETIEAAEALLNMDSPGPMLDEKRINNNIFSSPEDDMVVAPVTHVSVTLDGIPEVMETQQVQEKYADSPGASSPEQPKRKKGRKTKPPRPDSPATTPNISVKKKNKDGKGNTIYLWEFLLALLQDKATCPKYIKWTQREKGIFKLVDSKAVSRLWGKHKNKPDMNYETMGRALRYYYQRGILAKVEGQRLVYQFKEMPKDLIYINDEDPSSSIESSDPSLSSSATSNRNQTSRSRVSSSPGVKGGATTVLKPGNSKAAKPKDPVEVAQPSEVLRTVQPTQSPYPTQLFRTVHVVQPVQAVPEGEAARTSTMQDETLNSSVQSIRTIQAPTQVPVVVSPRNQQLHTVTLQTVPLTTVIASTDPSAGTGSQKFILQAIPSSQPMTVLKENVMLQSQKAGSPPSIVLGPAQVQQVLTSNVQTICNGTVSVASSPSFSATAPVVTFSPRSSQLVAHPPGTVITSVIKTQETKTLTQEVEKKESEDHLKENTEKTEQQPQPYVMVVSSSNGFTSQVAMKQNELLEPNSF
sequence,measurement,setting,value
TTTACG,binding signal,[1],"1.39 fold enrichment (6-mer frequency, TF over GST control)"
same,binding signal,[2],"1.28 fold enrichment (6-mer frequency, TF over GST control)"
same,binding signal,[3],"1.34 fold enrichment (6-mer frequency, TF over GST control)"
same,binding signal,[4],"1.26 fold enrichment (6-mer frequency, TF over GST control)"
same,binding signal,[5],"1.26 fold enrichment (6-mer frequency, TF over GST control)"
same,binding signal,[6],"1.3 fold enrichment (6-mer frequency, TF over GST control)"
same,binding signal,[7],"1.33 fold enrichment (6-mer frequency, TF over GST control)"
same,binding signal,[8],"1.23 fold enrichment (6-mer frequency, TF over GST control)"
same,binding signal,[9],"1.27 fold enrichment (6-mer frequency, TF over GST control)"
same,binding signal,[10],"1.26 fold enrichment (6-mer frequency, TF over GST control)"
same,binding signal,[11],"1.28 fold enrichment (6-mer frequency, TF over GST control)"
same,binding signal,[12],"1.32 fold enrichment (6-mer frequency, TF over GST control)"
same,binding signal,[13],"1.24 fold enrichment (6-mer frequency, TF over GST control)"
same,binding signal,[14],"1.32 fold enrichment (6-mer frequency, TF over GST control)"
same,binding signal,[15],"1.29 fold enrichment (6-mer frequency, TF over GST control)"
same,binding signal,[16],"1.33 fold enrichment (6-mer frequency, TF over GST control)"
same,binding signal,[17],"1.28 fold enrichment (6-mer frequency, TF over GST control)"
same,binding signal,[18],"1.62 fold enrichment (6-mer frequency, TF over GST control)"
same,binding signal,[19],"1.32 fold enrichment (6-mer frequency, TF over GST control)"
